The list is not random: actives were taken first. Their share in the collection is about 4.8%.
DAX1 inh-1 – inhibitors of human orphan nuclear receptor DAX1 (NR0B1). P51843. HEK293 Gal4-DAX1 luciferase reporter, luminescence. inhibition, % at 6.75 µM. 0.99% of 340,000 active;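 active means inhibition above the mean over all tested compounds plus 3 SD, cut at about 4.2% in these data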;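 further: inhibition shows as a rise in luminescence from relieved DAX1 repression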
Target sequence (P51843 207-470 limits assumed): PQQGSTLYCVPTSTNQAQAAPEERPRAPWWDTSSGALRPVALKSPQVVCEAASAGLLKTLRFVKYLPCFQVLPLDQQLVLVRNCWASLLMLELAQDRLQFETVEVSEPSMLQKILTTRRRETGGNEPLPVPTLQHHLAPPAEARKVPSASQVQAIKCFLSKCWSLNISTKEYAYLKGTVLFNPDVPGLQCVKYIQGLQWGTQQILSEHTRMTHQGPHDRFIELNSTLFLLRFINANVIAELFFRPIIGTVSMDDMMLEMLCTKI
hcDAF-12 act – activates DAF-12 receptor from parasite H. contortus. HEK293 hcDAF-12 lit1-tk-luc reporter, luminescence; 0% DMSO, 100% Δ7-dafachronic acid. activation, % at 6.8 µM. 1.4% of 370,000 active. AID 652067;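 active means activation above the mean of all tested compounds plus 3 SD, cut at about 5.5% in these data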
SMARCA2 act – activators of SMARCA2 function. MG213 cells, MMTV-luciferase reporter, dexamethasone, overnight. activation, % at 9.1 µM. 1% of 370,000 active. AID 652017; in the data active means activation above about 7.8%
DAX1 inh-2 – inhibitors of DAX1 repression of SF-1 activated StAR promoter; HEK293T StAR-luciferase reporter, SF-1/DAX-1 repression relief; inhibition, % at 6.8 µM; 1.1% of 370,000 active; AID 652010;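 active means inhibition above the mean over all tested compounds plus 3 SD, cut at about 3.6% in these data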;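 further: higher inhibition means more luminescence from relief of DAX-1 repression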
hgDAF-12 ag – activates the H. glycines DAF-12 receptor ligand-binding domain. HEK293 GAL4-hgDAF12 UAS-luciferase reporter, agonist luminescence; normalized to butyrate control. activation, % at 6.8 µM. 1.8% of 370,000 active;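 active means activation above a cutoff set at the mean of all screened compounds plus 3 SD, cut at about 10% in these data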
ssDAF-12 act – activates DAF-12 receptor from parasite S. stercoralis. 1% of 370,000 active. HEK293 ssDAF-12/GRIP1 lit1-tk-luc reporter, luminescence; % of 3 µM dafachronic acid response. AID 652126. activation, % at 6.8 µM;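 active means activation above the mean over all tested compounds plus 3 SD, cut at about 0.9% in these data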
DAX1 conf – confirmation of human DAX1 (NR0B1) inhibitors; shares compounds with DAX1 inh-2; HEK293T StAR-promoter luciferase reporter, SF-1/DAX-1 repression; inhibition, % at 6.8 µM; 87% of 2,400 active; AID 652134;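 active means inhibition above the average of every tested compound plus 3 SD, cut at about 3.8% in these data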;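 further: active compounds raise luminescence by relieving repression of the StAR reporter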
SF1 mutant ctr – nonselective inhibitor or artifact in SF-1 mutant DAX1 counter-screen | shares compounds with DAX1 inh-2 | inhibition, % at 6.8 µM | 78% of 2,400 active | HEK293 StAR-luciferase, SF-1 AF2 mutant, luminescence | AID 652136;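 active means inhibition above the mean of all tested compounds plus 3 SD, cut at about 3% in these data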
SMARCA2 act conf – confirmation of SMARCA2 (BRM) function activators; 30% of 3,500 active; MG213 cells, MMTV-luciferase with dexamethasone, luminescence, overnight; MG213 cells expressing E1A, Rb sequestered; DMSO wells 0%, reference activator 100%; shares compounds with SMARCA2 act; activation, % at 9.1 µM;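 active means activation above its plate's cutoff, the mean activation of tested wells plus 3 SD, cut at about 7.9% in these data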
GAL4-VP16 Luc – counter-screen for SMARCA2 activators: GAL4-VP16 luciferase reporter activation; shares compounds with SMARCA2 act; HEK293 GAL4-VP16 pG5luc reporter, luciferase luminescence; scaled: DMSO wells 0%, SAHA wells 100%; activation, % at 9.1 µM; 41% of 3,500 active; AID 686939;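 active means activation above the solvent-only control well mean plus 3 SD, averaged across control plates, cut at about 5.2% in these data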
LXRb hcDAF ctr – LXR-beta agonism as hcDAF-12 counter-screen; shares compounds with hcDAF-12 act; HEK293 Gal4-LXR tk-luc reporter, luminescence, 24 h; normalized: DMSO 0%, positive control 100%; activation, % at 6.8 µM; 3,400 tested, under 10 active; AID 743027;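 active means mean percent activation of the reporter above a cutoff set as the average over tested compounds plus their standard deviation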
Target sequence (P55055 whole entry, looked up, the tested form may be a part): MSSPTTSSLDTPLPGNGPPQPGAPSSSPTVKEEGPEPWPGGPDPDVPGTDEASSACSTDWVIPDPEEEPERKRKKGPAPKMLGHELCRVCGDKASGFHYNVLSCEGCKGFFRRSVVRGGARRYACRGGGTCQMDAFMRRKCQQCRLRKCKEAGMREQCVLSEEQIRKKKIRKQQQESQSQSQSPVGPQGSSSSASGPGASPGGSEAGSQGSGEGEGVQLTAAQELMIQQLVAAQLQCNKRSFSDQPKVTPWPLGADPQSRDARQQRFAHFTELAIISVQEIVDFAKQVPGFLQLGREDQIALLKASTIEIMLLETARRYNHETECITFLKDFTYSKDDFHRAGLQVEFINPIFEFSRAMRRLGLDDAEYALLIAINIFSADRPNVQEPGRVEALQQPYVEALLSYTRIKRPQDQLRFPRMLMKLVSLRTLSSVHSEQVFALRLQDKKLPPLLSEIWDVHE
hcDAF12 conf – confirmation of H. contortus DAF-12 agonists; shares compounds with hcDAF-12 act; HEK293 hcDAF-12 lit1-tk-luc reporter, luminescence; % of Δ7-dafachronic acid response; activation, % at 6.8 µM; 61% of 3,400 active; AID 743032;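 active means mean activation across triplicate tests above the threshold derived from the earlier primary screen, cut at about 5.5% in these data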
hgDAF12 ag – hgDAF-12 agonism, confirmation assay | shares compounds with hgDAF-12 ag | HEK293 GAL4-hgDAF12 luciferase reporter, agonist mode; percent of butyrate response | activation, % at 6.8 µM | 80% of 3,300 active | AID 743050;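 active means mean activation over triplicate wells above the hit cutoff derived from the earlier primary screen, cut at about 11% in these data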
LXR ag 2 – counter-screen for DAF-12 agonists: agonists of human LXR-beta. shares compounds with hgDAF-12 ag. HEK293 Gal4-LXR luciferase reporter, 24 h. activation, % at 6.8 µM. 3,300 tested, under 10 active. AID 743051;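 active means mean activation of the triplicate above a set limit carried over from the primary screen, none filed active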
Numbers stand for hits; . = inactive; / = no result given.

SMILES | DAX1 inh-1 | hcDAF-12 act | SMARCA2 act | DAX1 inh-2 | hgDAF-12 ag | ssDAF-12 act | DAX1 conf | SF1 mutant ctr | hgDAF12 ag | LXR ag 2 | others
COC(=O)[C@]12C[C@H](CC(=O)N3CCSCC3)C(=O)N(CCc3ccc(OC)c(OC)c3)C1=C[C@H](COCc1ccccc1)O[C@@H]2C | / | . | . | . | . | . | / | / | / | /
CC1CCN(c2ccc(NC(=O)c3ccc(Br)o3)cc2)CC1 | . | . | . | 13.7 | 19.9 | . | 11.3 | 9.6 | 17.9 | .
CN(C)c1ccc(N=Nc2ccc3ncccc3c2)cc1 | 5.8 | 6.0 | . | 9.3 | 20 | 1.5 | 22 | 7.3 | 21 | .
O=C(Nc1ccsc1C(=O)O)c1cccc(C(F)(F)F)c1 | . | . | . | . | . | . | / | / | / | /
O=C(Nc1ccc(SC(F)(F)F)cc1)c1ccccn1 | . | 8.4 | . | 6.1 | 21.7 | 1.1 | 15.1 | . | 20.3 | . | LXRb hcDAF ctr=.;hcDAF12 conf=10.7
CCCCCCN1C=CC(=C2C(=O)c3ccccc3C2=O)C=C1 | . | 8.6 | . | 9.4 | 14.1 | 1.1 | . | . | . | . | LXRb hcDAF ctr=.;hcDAF12 conf=6.1
O=C(Nc1ccc(CN2CCOCC2)cc1)c1ccc(F)cc1 | . | . | . | . | . | . | / | / | / | /
CC(=O)Nc1ccc(S(=O)(=O)NCC2CCN(C(=O)C(=O)c3cc4ccccc4o3)CC2)cc1 | / | . | . | . | . | . | / | / | / | /
O=c1[nH]c(=O)n(C2CC(O)C(CO)O2)cc1Br (configuration not stated) | . | 6.2 | . | 10.8 | 15.5 | . | 17.5 | 6.8 | 20.4 | .
COc1ccc(-c2cn3cc(C)ccc3n2)cc1OC | . | . | . | 4.9 | 19 | . | 12 | 6.6 | 18 | .
CCc1nnc2n1N=C(c1ccc(Cl)cc1)CS2 | . | . | . | . | . | . | / | / | / | /
C[C@H]1[C@@H](OC(=O)Nc2cccc(C(F)(F)F)c2)CC[C@@]23CCCN2C(=O)CCC[C@@H]13 | / | . | / | / | . | . | / | / | / | /
COc1ccc2c(CN(C)Cc3ccccc3)cc(=O)oc2c1 | / | . | . | 7.2 | 15.0 | . | 7.6 | 4.1 | 14.9 | .
COC(=O)CN1CCN(C(=O)c2nocc2C)CC1 | / | . | . | . | . | . | / | / | / | /
COc1cccc2sc(NN)nc12 | . | . | . | . | . | . | / | / | / | /
Cc1ccc(-c2cn3cccc(C)c3n2)cc1 | . | 16 | 14 | 9.2 | 15 | 3.8 | 17 | 7.9 | 21 | . | SMARCA2 act conf=.;GAL4-VP16 Luc=12;LXRb hcDAF ctr=.;hcDAF12 conf=17
O=[N+]([O-])c1cccn2cc(-c3ccc(Br)cc3)nc12 | . | . | . | . | . | . | / | / | / | /
CC1CCN(c2nc3ccc(C(=O)NCCCN4CCCCC4C)cc3s2)CC1 (configuration not stated) | . | . | 8.1 | 7.2 | 14.7 | 1.6 | 11.9 | 7.1 | 15.1 | . | SMARCA2 act conf=15.4;GAL4-VP16 Luc=14.6
CCCc1cc(=O)n2[nH]c(-c3ccc(Cl)cc3)cc2n1 | . | . | . | . | . | . | / | / | / | /
Cc1cccc(C)c1OCc1cc(C(=O)N2CCN(c3ccc(F)cc3)CC2)no1 | . | . | . | 5.9 | 14 | . | 4.5 | 3.6 | 15 | .
CCc1ccc2oc(-c3cc(N)cc(C)c3O)nc2c1 | . | . | . | . | . | . | / | / | / | /
COc1ccccc1OCC(=O)Nc1ncc(C)s1 | . | . | . | 10 | 17 | . | 8.5 | 6.7 | 15 | .
C/C(=N\NC(=O)c1cccs1)c1ccc(C(=O)O)s1 | . | 7.0 | . | 8.0 | 15 | . | . | . | . | . | LXRb hcDAF ctr=.;hcDAF12 conf=.
c1ccc2[nH]c(N3CCOCC3)nc2c1 | . | . | . | . | . | . | / | / | / | /
Cc1nc(Nc2ccccc2)sc1-c1ccccc1 | . | 9.8 | . | 6.7 | 21 | 1.1 | 21 | 9.8 | 21 | . | LXRb hcDAF ctr=.;hcDAF12 conf=8.3
SMILES | DAX1 inh-1 | hcDAF-12 act | SMARCA2 act | DAX1 inh-2 | hgDAF-12 ag | ssDAF-12 act | DAX1 conf | SF1 mutant ctr | hgDAF12 ag | LXR ag 2 | others
O=C(OCCN1CCN(C2CN(Cc3cn(Cc4ccccc4Cl)nn3)S(=O)(=O)C2)CC1)c1cccs1 (configuration not stated) | / | . | . | . | . | . | / | / | / | /
COCc1[nH]nc2c1C(c1ccccc1)NC2=O (configuration not stated) | / | . | . | . | . | . | / | / | / | /
O=C(Nc1ccc(NC(=O)c2ccco2)nc1)c1ccco1 | . | . | . | 5.9 | 15 | . | 10 | 2.9 | 13 | .
Cn1cccc1C(=O)C(=O)Nc1ccc(F)c(F)c1 | . | . | . | 4.9 | 14.7 | 1.8 | 9.1 | 7.7 | 16.2 | .
O=S(=O)(c1ccccc1)N1CCCc2nc(-c3ccc(F)cc3)ccc21 | / | . | . | . | . | . | / | / | / | /
Cn1c(C(=O)Nc2ccc3c(c2)OCCO3)cc2sccc21 | . | 9.7 | . | 6.9 | 15 | 1.2 | 8.8 | 6.8 | 18 | . | LXRb hcDAF ctr=.;hcDAF12 conf=.
Cn1cccc1C(=O)Nc1ccc(N2CCOCC2)cc1 | . | . | . | 8.2 | 18 | . | 8.3 | 4.4 | 16 | .
CC(=O)c1cccc(OCc2cc(C(=O)N3CCSCC3)no2)c1 | . | . | . | 4.8 | 14 | . | 6.6 | 6.3 | 15 | .
C/C(=N\NC(=O)c1ccoc1C)c1cccnc1 | . | . | . | 5.5 | 14 | . | . | . | . | .

Screening data as filed in PubChem BioAssay.
